# Results as given in PubChem BioAssay AID504834 (National Center for Advancing Translational Sciences (NCATS), 2011).
# The whole screen tested about 320,000 compounds, of which about 22,000 (6.9%) were called active. Another 27% or so got no clear call; they are omitted. Calls come from the whole dose curve; as a rule, active = well fitted inhibition curve with a large enough effect; inconclusive = small, poorly fitted or top-dose-only effect, or another doubt; inactive = no such curve, though single readings can be large or run the other way. What follows is part of a selection rich in actives, with near analogues and random picks from the rest. Entries that show only a call come without a potency.
# Assay: Primary qHTS for delayed death inhibitors of the malarial parasite plastid, 96 hour incubation
# Conditions: P. falciparum luciferase reporter growth; series mostly up to 28.7 µM
# Summary of the method: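 96 h incubation, 37 C, 5% CO2, of luciferase-reporter P. falciparum-infected RBCs (2% hematocrit, 0.05% parasitemia final) with test compounds; endpoint luminescence.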
# Potency is the fitted concentration of half-maximal effect.
row,Structure (SMILES),Potency
1,CN(C)c1ccc(/C=C/C(=O)c2ccc(O)cc2)cc1[N+](=O)[O-],inactive
2,CCn1c(C)cc(=O)cc1-c1ccc(Cl)cc1,inactive
3,O=C(CCS(=O)(=O)c1ccccc1)NC1CCCC1,inactive
4,CC(NC(=O)c1ccccc1SCC(=O)N1CCCC1)c1ccccc1 (stereo not drawn),inactive
5,CCCCCCC(=O)Nc1nc(C)c(-c2csc(Nc3cccc(OC)c3)n2)s1,7.38 µM (active)
6,Cc1ccc(Cn2ccc(NC(=O)c3cc(C(C)C)on3)n2)cc1,inactive
7,COc1ccc(NS(=O)(=O)c2ccc(N3CCN(CCO)CC3)c([N+](=O)[O-])c2)cc1,inactive
8,CC(=O)Nc1ccc(S(=O)(=O)N(C)c2nc3ccccc3nc2Cl)cc1,inactive
9,Cc1ccc(-c2nc(C#N)c(NCCCn3ccnc3)o2)cc1,inactive
10,O=C(CNC(=O)[C@@H]1Cc2ccccc2CN1)NC1CCCCC1,inactive
11,CNc1nc(-c2ccccc2)cc(-c2ccccc2)n1,inactive
12,O=C(CN1C(=O)c2cccc3cccc1c23)Nc1ccccc1,inactive
13,Cc1cccc(NS(=O)(=O)c2cc(Cl)ccc2Cl)n1,2.94 µM (active)
14,COc1ccc(NC(=O)CCCNC(=O)Cn2cnc3sc4c(c3c2=O)CCCC4)cc1OC,inactive
15,O=C(Cn1cnc2ccccc21)Nc1ccccc1-c1ccccc1,inactive
16,CCOC(=O)c1ccc(NC(=O)c2ccc(NC(=O)C3CCCO3)cc2)cc1 (stereo not drawn),inactive
17,CCN(CC)CCN(C(=O)c1cccc([N+](=O)[O-])c1)c1nc2ccc(OC)cc2s1,inactive
18,O=C(c1ccc(-n2cnnn2)cc1)N1CCN(C(c2ccccc2)c2ccccc2)CC1,4.65 µM (active)
19,CCCC(O)(c1ccc(OC)cc1)C(CN(C)C)c1ccccc1 (stereo not drawn),14.7 µM (active)
20,CC(=O)N1CCN(CC(C)(C)NS(=O)(=O)c2ccc(C)cc2)CC1,inactive
21,Cc1cc(Cl)ccc1OCCCC(=O)NCc1ccccn1,inactive
22,CCn1ccnc1CN(C)C(=O)c1cc(COc2ccc(Cl)cc2OC)on1,3.7 µM (active)
23,Cc1cc(C)cc(N(CC(=O)NC2CCCC2)C(=O)CCC(=O)Nc2cc(C)on2)c1,inactive

row,Structure (SMILES),Potency
1,Cc1c(CCC(=O)O)c(=O)oc2c(C)c(OCc3ccccc3Cl)ccc12,inactive
2,CCOC(=O)c1cc2n(c1C)-c1ccccc1C2=O,9.28 µM (active)
3,Cc1ccc(OCc2n[nH]c(=S)n2-c2ccccc2)cc1,inactive
4,Cc1cc(NC(=O)Nc2ccc(Cl)cc2)n(-c2ccccc2)n1,inactive
5,Cc1ccc(NC(=O)CSc2nc(CSc3ccc(C)cc3)cc(=O)[nH]2)cc1,inactive
6,CN(C)CCCNC(=S)N1CCC(c2nc3ccccc3[nH]2)CC1,inactive
7,COc1ccc(NC(=O)CN2C(=O)CSc3ccc(S(=O)(=O)N4CCC(C)CC4)cc32)cc1,inactive
8,CC1CN(CC(=O)NC(C)c2ccccc2)CC(C)O1 (stereo not drawn),inactive
9,COc1ccccc1N1CC(C(=O)Nc2nnc(SCC(=O)NC(C)C)s2)CC1=O (stereo not drawn),inactive
10,Cc1cs/c(=N\N=C\c2ccc(O)cc2)n1Cc1ccco1,inactive
11,Cc1cc(N2CCN(Cc3ccc4c(c3)OCO4)CC2)n2ncnc2n1,inactive
12,NS(=O)(=O)c1cc(C(=O)OCC(=O)NNC(=O)c2ccccc2)ccc1Cl,inactive
13,CCCOc1ccc(-c2c(C(=O)N/N=C/c3ccco3)nnn2-c2nonc2N)cc1,inactive
14,CCc1ccc(NC(=O)CS(=O)CC(=O)N2CCN(c3ccccc3F)CC2)cc1 (stereo not drawn),inactive
15,N=c1c2c(-c3ccccc3)c(-c3ccccc3)n(Cc3ccccc3)c2ncn1CCCO,4.65 µM (active)
16,Cc1ccc2c(CN3CCN(S(=O)(=O)c4ccccc4C(F)(F)F)CC3)cc(=O)oc2c1,9.28 µM (active)
17,Cn1cncc1COC(=O)c1ccc(Cl)cc1,inactive
18,CN(C(=O)CC1C(=O)NCCN1Cc1ccc(F)cc1Cl)C1CCCCC1 (stereo not drawn),inactive
19,COc1cc(C(=O)NNC(=O)CN2C(=O)NC3(CCCC3)C2=O)cc(OC)c1OC,inactive
20,CN1CCC(=O)N([C@H](CO)Cc2ccccc2)CC1,inactive
21,CC(=O)Nc1ccc(-c2nc3ccccc3o2)cc1,inactive
22,Cc1ccc(S(=O)(=O)NCC(=O)N2CCOCCOCCOCCOCC2)cc1,inactive
23,O=C(COC(=O)CCc1ccc(S(=O)(=O)N2CCOCC2)cc1)Nc1cccc(Cl)c1,inactive

row,Structure (SMILES),Potency
1,CCC(C)n1c(-c2cc(OC)c(OC)c(OC)c2)nc2nc3ccccc3nc21 (stereo not drawn),5.86 µM (active)
2,CC(C)(C)c1ccc(/C=C/C(=O)NCCCn2ccnc2)cc1,inactive
3,CCc1cccc(NC(=O)COC(=O)C2CCN(c3ccc(C(F)(F)F)cn3)CC2)c1,inactive
4,CCOc1ccccc1N1CCN(C(=O)c2ccc3[nH]c(C)c(C)c3c2)CC1,inactive
5,O=C(COC(=O)CCc1nc2ccccc2c(=O)[nH]1)Nc1ccc(N2CCOCC2)cc1,inactive
6,O=C(O)CC(c1ccccc1F)N1Cc2ccccc2C1=O (stereo not drawn),inactive
7,O=C(CSc1ccccc1)Nc1nnc(/C=C/c2ccccc2)s1,inactive
8,CCCCOC(=O)Cn1c(=O)n(CC(=O)OCCCC)c2cc(C)ccc21,inactive
9,COc1cccc(C(=O)NCCS(=O)(=O)NCC2CCCO2)c1 (stereo not drawn),inactive
10,Cc1cccc(C)c1NC(=O)CSc1ccc([N+](=O)[O-])cn1,inactive
11,Cc1ccccc1N1CCN(S(=O)(=O)c2ccc3ccccc3c2)CC1,inactive
12,COc1ccc(C(C)C)cc1S(=O)(=O)Nc1ncn[nH]1,inactive
13,Cc1cc(C)cc(Oc2nc3c(C)cccn3c(=O)c2/C=C(\C#N)C(=O)NC2CCS(=O)(=O)C2)c1 (stereo not drawn),11.7 µM (active)
14,O=C(c1cc(-c2ccncc2)nc2ccccc12)N1CCC2(CC1)OCCO2,4.15 µM (active)
15,CCCCOc1ccc(-c2nnc(-c3ccco3)o2)cc1,inactive
16,O=C(O)COCC(=O)NCc1csc2ccc(Cl)cc12,inactive
17,O=C(c1ccccc1)N1CCN(C(=O)N2CCCCC2)CC1,inactive
18,CC(=O)c1ccc(N2Cc3ccccc3C2)cc1,inactive
19,C=CCN(C(=O)Cn1ncc2c1-c1cc(C)ccc1OC2)c1ccccc1,9.28 µM (active)
20,COCCOC(=O)C1=C(C)N=c2s/c(=C\c3cccs3)c(=O)n2C1c1cccs1 (stereo not drawn),8.28 µM (active)
21,O=S(=O)(NCC1CC1)c1ccc(F)c(Cl)c1,inactive
22,CN(C)S(=O)(=O)c1cccc(C(=O)OCC(=O)N2CCCC2=O)c1,inactive
